# Reference: PubChem BioAssay AID651640 (Broad Institute, 2012)
# Among all 350,000 compounds or so, about 6,000 (1.7%) were called active. Not shown: some 5% with an inconclusive outcome. The entries come from a sample that favours actives as a whole. A number with no mark means an inactive call. No stated cut-off is given here; in the data, active means CPE inhibition above about 20% (passing the limit was not always enough); inconclusive means no clear call, values can overlap the other calls; tested in BHK-21 cells.
# Assay: protection of cells from dengue 2 killing – plate reader, single concentration, primary screen (AID 651640);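 further: 0% = median of neutral control wells and 100% = median of positive control wells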
# Conditions: DENV2-infected cells, cytopathic effect rescue, at 9.99 µM, active compounds read high
row,SMILES,CPE inhibition
1,C[C@H]1CN([C@@H](C)CO)C(=O)Cc2cc(NC(=O)CCCCCC(=O)Nc3ccccc3N)ccc2O[C@@H]1CN(C)Cc1ccncc1,-3.1%
2,COC(=O)C1[C@H]2SC(C)(C)C(C(=O)OC)N2C(=O)N1Cc1nc2ccccc2s1 (stereo not given in full),38.1% (active)
3,O=C(C[C@H]1C=C[C@@H](NC(=O)Nc2cc(F)ccc2F)[C@H](CO)O1)NCCCN1CCOCC1,-8.14%
4,CN(C)CC(=O)N[C@H]1CC[C@H](CCNC(=O)C2CCCCC2)O[C@H]1CO,-1.04%
5,COc1ccc(NC(=O)Nc2ccc3c(c2)C(=O)N([C@@H](C)CO)C[C@@H](C)[C@@H](CN(C)S(=O)(=O)c2ccc(C)cc2)OCCCC[C@H](C)O3)cc1,-2.48%
6,C[C@@H]1CN([C@@H](C)CO)S(=O)(=O)c2ccc(-c3ccccc3F)cc2O[C@H]1CN(C)Cc1cncnc1,-7.02%
7,C/C=C/c1ccc([C@@H]2[C@@H](CO)N(C(C)=O)[C@H]2CN(C)C(=O)CN(C)C)cc1,8.38%
8,O=C(Cc1ccccn1)N[C@@H]1CC[C@H](CCn2cc(-c3ccc(F)cc3)nn2)O[C@@H]1CO,-1.64%
9,CCC(=O)N1[C@@H](CO)[C@@H]2c3ccccc3N(C(=O)c3ccccc3F)C[C@@H]21,26.9% (active)
10,CCc1cnc(N2[C@H](C#N)[C@H](c3ccccc3-c3ccccc3C)[C@H]2CO)s1,6.09%
11,C[C@@H]1CN([C@@H](C)CO)C(=O)c2cccc(N(C)C)c2O[C@@H]1CN(C)S(C)(=O)=O,1.61%
12,CCCC#Cc1ccc([C@@H]2[C@@H](C#N)N(C(=O)C3CC3)[C@H]2CO)cc1,-11.5%
13,C[C@H]1CN([C@@H](C)CO)C(=O)c2ccccc2-c2ccccc2CO[C@H]1CN(C)S(=O)(=O)c1ccccc1C#N,-1.68%
14,CCC(=O)N1CCC2(CC1)CN(Cc1cccc(OC)c1)[C@@H](CO)c1[nH]c3cc(OC)ccc3c12,-4.07%
15,O=C(C1CCCCC1)N1CC2(C1)[C@H](c1ccccc1)[C@@H](CO)N2CCC(F)(F)F,34.6% (active)
16,Cc1noc(C)c1NC(=O)N(C)C[C@@H]1OCCCC[C@H](C)Oc2ccc(NC(=O)c3ccccc3)cc2C(=O)N([C@@H](C)CO)C[C@@H]1C,16.5%
17,Cc1ccccc1C(=O)O,0.715%
18,C/C=C/c1ccc([C@@H]2[C@H](CO)N(CCC(F)(F)F)C23CN(C(=O)CC)C3)cc1,8.21%
19,COc1ccc(S(=O)(=O)N(C)C[C@@H]2Oc3ccc(NC(=O)Cc4ccccc4)cc3CC(=O)N([C@@H](C)CO)C[C@H]2C)cc1,-3.88%
20,C[C@@H]1CN([C@@H](C)CO)C(=O)c2cc(NC(=O)C3CCCCC3)ccc2O[C@@H](C)CCCCO[C@@H]1CN(C)C(=O)Nc1ccccc1,-1.11%
21,C[C@@H]1CN([C@@H](C)CO)C(=O)c2cc(C#CCc3ccccc3)cnc2O[C@@H]1CN(C)C(=O)C1CCOCC1,95.4% (active)
22,Cc1noc(C)c1S(=O)(=O)N(C)C[C@@H]1OCc2ccccc2-c2ccccc2C(=O)N([C@@H](C)CO)C[C@H]1C,4.05%
23,COc1ccc(CCNC2=CC(=O)CC(C)(C)C2)cc1,16.6%
24,COc1ccc(NC(=O)Nc2ccc3c(c2)C(=O)N([C@@H](C)CO)C[C@@H](C)[C@H](CN(C)C(=O)NC(C)C)OCCCC[C@H](C)O3)cc1,3.37%
25,C[C@H]1CN([C@@H](C)CO)C(=O)c2cc(C#CCN(C)C)cnc2O[C@H]1CN(C)C(=O)Cc1ccccc1,-2.97%
26,O=C(c1cnccn1)N1CC2(C1)[C@H](c1ccccc1)[C@H](CO)N2C(=O)c1ccccc1,-6.13%
27,C[C@@H]1CN([C@@H](C)CO)C(=O)Cc2cc(NC(=O)CCN3CCOCC3)ccc2O[C@@H]1CN(C)CC1CC1,-11.7%

row,SMILES,CPE inhibition
1,Cc1ccc(-c2ccc(CN3C(C(C)C)C(=O)N(Cc4cn(CCC5OCCCO5)nn4)CCS3(=O)=O)cc2)cc1 (stereo not given),102% (active)
2,CO[C@@H]1CN(C)C(=O)c2cc(NC(=O)c3ccc4c(c3)OCO4)ccc2OC[C@H](C)N(CCC(F)(F)F)C[C@H]1C,2.23%
3,CCNC(=O)[C@H]1[C@H](CO)[C@H]2Cn3c(cccc3=O)[C@@H]1N2Cc1cc(F)ccc1F,-7.97%
4,CCN(CC)S(=O)(=O)c1ccc(Cl)c(NC(=O)c2ccncc2)c1,2.11%
5,C[C@H]1CN([C@@H](C)CO)C(=O)Cc2cc(NC(=O)Nc3cccc4ccccc34)ccc2O[C@@H]1CN(C)S(C)(=O)=O,-2.56%
6,C[C@H]1CN([C@@H](C)CO)C(=O)c2cc(C3=CCCC3)cnc2O[C@H]1CN(C)Cc1ccccc1C(=O)O,10.8%
7,CO[C@H]1CN(C)C(=O)c2ccc(NC(=O)c3cc(C)on3)cc2OC[C@@H](C)NC[C@@H]1C,-4.45%
8,O=C(C[C@@H]1CC[C@@H]2[C@H](COC[C@H](O)CN2S(=O)(=O)c2ccc(Cl)cc2)O1)N[C@@H]1CCN(Cc2ccccc2)C1,3.99%
9,C[C@@H]1CN([C@H](C)CO)C(=O)c2cccc(NC(=O)C3CC3)c2O[C@@H]1CN(C)C(=O)Nc1ccccc1,8.03%
10,C[C@@H]1CCCCO[C@H](CN(C)S(=O)(=O)c2cccs2)[C@H](C)CN([C@H](C)CO)C(=O)c2cc(NC(=O)c3ccccc3)ccc2O1,56.2% (active)
11,C[C@H]1CN([C@@H](C)CO)C(=O)c2cccc(NC(=O)C3CCOCC3)c2O[C@H]1CN(C)S(C)(=O)=O,12.7%
12,CC(C)NC(=O)Nc1ccc2c(c1)C(=O)N(C)[C@H]1CC[C@H](CC(=O)NCC3CCCCC3)O[C@@H]1CO2,-11%
13,Nc1[nH]c(C(=O)c2ccc(Br)cc2)c(-c2ccc3c(c2)OCO3)c1C(=O)NCCc1c[nH]c2ccccc12,9.1%
14,COc1ccc(S(=O)(=O)N(C)C[C@@H]2OCCCC[C@@H](C)Oc3ccc(NC(=O)c4ccccc4)cc3C(=O)N([C@@H](C)CO)C[C@H]2C)cc1,53.6% (active)
15,O=C(OCc1ccccc1)N1CCC2CC1c1ccc(-c3ccc4c(c3)OCO4)cc12 (stereo not given),59.5% (active)
16,COc1ccccc1CNC(=O)C[C@H]1CC[C@@H](NC(=O)CN(C)C)[C@@H](CO)O1,-1.02%
17,Nc1nc(SCC(=O)Nc2cc(C(F)(F)F)ccc2Cl)[nH]c(=O)c1NC(=O)c1ccco1,-1.74%
18,O=C(CN1CCOCC1)N[C@H]1CC[C@@H](CCNS(=O)(=O)c2ccccc2F)O[C@H]1CO,1.76%
19,O=C(C[C@@H]1CC[C@H](NS(=O)(=O)c2cccc(F)c2)[C@H](CO)O1)N1CCCCC1,-2.32%
20,CO[C@H]1CN(C)C(=O)c2ccc(NS(=O)(=O)c3ccccc3)cc2OC[C@@H](C)N(Cc2nccs2)C[C@@H]1C,-6.98%
21,COCCn1c(SCC(=O)Nc2cc(Cl)ccc2OC)nc2c(c1=O)SC(C)C2 (stereo not given),1.59%
22,COc1ccc(C(=O)/C=C/c2cccnc2)c(OC)c1,-6.66%
23,Cc1cccc(S(=O)(=O)N2C[C@@H](O)COC[C@H]3O[C@H](CC(=O)N4CCN(C)CC4)CC[C@@H]32)c1,0.654%
24,COc1ccc(CN(C)C[C@H]2Oc3ccc(NC(=O)CCN4CCOCC4)cc3C(=O)N([C@@H](C)CO)C[C@H]2C)cc1,8.91%
25,Cc1cc(C)cc(NC(=O)NC2CCN(CC(=O)Nc3cccc(Cl)c3C)CC2)c1,-4.01%
26,CO[C@H]1CN(C)C(=O)c2ccc(NC(=O)c3nc4ccccc4s3)cc2OC[C@H](C)N(Cc2cccnc2)C[C@@H]1C,3.73%
27,CO[C@H]1CN(C)C(=O)c2cc(NC(=O)c3cnccn3)ccc2OC[C@@H](C)N(CC2CC2)C[C@@H]1C,26.7% (active)

row,SMILES,CPE inhibition
1,CN(C)CC#Cc1ccc([C@H]2[C@@H](CO)N(C(=O)C3CCC3)[C@H]2C#N)cc1,87.1% (active)
2,C[C@H]1CN([C@@H](C)CO)C(=O)c2cc(/C=C/c3ccccc3)cnc2O[C@@H]1CN(C)C(=O)c1ccc(F)cc1,-7.53%
3,COc1cccc(-c2ccc3n(c2=O)C[C@@H]2[C@@H](CO)[C@H](C(=O)NC4CCC4)[C@H]3N2C)c1,-5.73%
4,CN1c2ccc(-c3ccccc3)cc2[C@@H]2[C@@H](CCN2C(=O)c2ccccc2F)[C@@H]1CO,1.36%
5,COc1ccccc1NC(=O)N[C@H]1CC[C@@H](CC(=O)N[C@@H](C)c2ccccc2)O[C@H]1CO,3.47%
6,C[C@H](CO)N1C[C@H](C)[C@H](CN(C)Cc2ccncc2)Oc2ncc(C#Cc3cccc(F)c3)cc2C1=O,13.5%
7,COC(=O)c1cc2c(c3c4cc(F)ccc4n(S(=O)(=O)c4ccccc4)c13)C(=O)N(Cc1ccccc1OC)C2,15.1%
8,CCc1nc2c(OCCOc3ccccc3)cccn2c1N(C)C(=O)c1ccc(OC)cc1,-6.78%
9,COC(=O)C1=C(C)N(Cc2cccc(C(F)(F)F)c2)C(=NCc2cccc(C(F)(F)F)c2)NC1c1ccccc1C(F)(F)F (stereo not given),19.7%
10,CC(C)NC(=O)N(C)C[C@@H]1Oc2ccc(NC(=O)Cn3cnnn3)cc2CC(=O)N([C@H](C)CO)C[C@H]1C,-6.63%
11,O=C(NC(=S)Nc1ccc(S(=O)(=O)Nc2ncccn2)cc1)c1cccc(Br)c1,-1.82%
12,O=C(Nc1ccc(CN2CCOCC2)cc1)c1cc(Cl)ccc1Cl,0.583%
13,C[C@@H]1CN([C@H](C)CO)C(=O)c2cc(C3=CCCCC3)cnc2O[C@@H]1CN(C)C(=O)c1ccc2c(c1)OCO2,-7.8%
14,C[C@@H]1CN([C@H](C)CO)C(=O)c2cccc(NC(=O)C3CCCCC3)c2O[C@@H]1CN(C)C(=O)NC1CCCCC1,21.7% (active)
15,CCOC(=O)C1(Cc2ccccc2C)CCCN(C(=O)CN2C(=O)CSC2=O)C1 (stereo not given),1.33%
16,C[C@@H]1CCCCO[C@@H](CN(C)S(C)(=O)=O)[C@H](C)CN([C@@H](C)CO)C(=O)c2cc(NC(=O)Nc3ccc4c(c3)OCO4)ccc2O1,12.2%
17,CCOC(=O)[C@H]1[C@H]2COc3ccc(Cl)cc3[C@@H]2N2C(=O)c3cc(C)ccc3NC(=O)[C@@]12C,4.71%
18,N#C[C@@H]1[C@H](c2ccc(C#Cc3cccc(F)c3)cc2)[C@@H](CO)N1C(=O)C1CCCC1,3.79%
19,CSc1ccc(Oc2cccc3c2S(=O)(=O)N([C@H](C)c2ccccc2)C[C@@H](COCc2ccccc2)O3)cc1C,12%
20,CCCNC(=O)Nc1ccc2c(c1)C(=O)N(C)[C@H]1CC[C@H](CC(=O)NCC3CCCCC3)O[C@@H]1CO2,7.7%
21,CN(C)CC(=O)N[C@@H]1CC[C@H](CCn2cc(C3CCCC3)nn2)O[C@H]1CO,77.7% (active)
22,C/C=C/c1ccc([C@@H]2[C@H](CO)N(CC3CCOCC3)C23CN(S(=O)(=O)CC)C3)cc1,73.3% (active)
23,CCS(=O)(=O)N1Cc2cc(C(=O)N(C)C)nc(-c3cccc(-c4ccc(C#N)cc4)c3)c2[C@H]1CCO,20.3% (active)
24,COc1ccccc1CNC(=O)CCCN1C(=O)NC2(CCCC2)C1=O,54.7% (active)
25,O=C(C[C@H]1CC[C@H](NC(=O)Nc2ccc(C(F)(F)F)cc2)[C@H](CO)O1)NCCN1CCCC1,1.56%
26,Fc1ccc(-c2csc(-c3ccc(C4SCCS4)cc3)n2)cc1F,38.4% (active)
